# Measured values reported in PubChem BioAssay (EPA / NIEHS).
# Results filed as inconclusive are left out. Some compounds were tested as several samples or in several runs, with calls that do not always agree. Calls of active or inactive are those of the source. How the source made its calls, unless noted: active means hit-call score of the fitted dose curve at least 0.9, where 1 is the maximum; inconclusive means response in the unintended direction; inactive means score below 0.9.
# How the values were obtained:
# [1] = IUF_NPC2a_radial_glia_migration_120hr: Leibniz Research Institute for Environmental Medicine (IUF) 120-hour Neural Progenitor Cell Migration Assay for Radial Glia Migration (NPC2a) (AID 2284298; active means hit-call score of the fitted dose curve at least 0.9, where 1 is the maximum; inactive means score below 0.9)
# Procedure, shortened: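 Single 0.3 mm primary human fetal-cortex (GW 16-19) NPC spheres were plated on poly-D-lysine/laminin in N2 differentiation medium and exposed from day 0 for 120 h, half-medium refreshed day 3. Migration distance came from Hoechst nuclei-density imaging, relative to DMSO.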
# [2] = IUF_NPC2b_neuronal_migration_120hr: Leibniz Research Institute for Environmental Medicine (IUF) 120-hour Neural Progenitor Cell Migration Assay for Neuron Migration (NPC2b) (AID 2284300; active means hit-call score of the fitted dose curve at least 0.9, where 1 is the maximum; inactive means score below 0.9)
# Procedure, shortened: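 Primary human fetal cortex neural progenitor spheres (0.3 mm) plated on poly-D-lysine/laminin in N2 differentiation medium, exposed 120 h with half-medium refresh at day 3. TUBB3-stained neuron distance from sphere core, normalized to radial glia migration, versus DMSO.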
# [3] = IUF_NPC3_neuronal_differentiation_120hr: Leibniz Research Institute for Environmental Medicine (IUF) 120-hour Neuronal Differentiation Assay (NPC3) (AID 2284301; active means hit-call score of the fitted dose curve at least 0.9, where 1 is the maximum; inactive means score below 0.9)
# Procedure, shortened: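 Primary human fetal neural progenitor spheres (GW 16-19, 0.3 mm) plated on poly-D-lysine/laminin in N2 medium, exposed from day 0 for 120 h with half-medium refresh at day 3. TUBB3+ cells as percent of Hoechst nuclei in migration area; DMSO baseline.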
# [4] = IUF_NPC5_oligodendrocyte_differentiation_120hr: Leibniz Research Institute for Environmental Medicine (IUF) 120-hour Oligodendrocyte Differentiation Assay (NPC5) (AID 2284304);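 further: primary human fetal neural progenitor spheres plated to migrate and differentiate; share of O4-positive cells among Hoechst nuclei found by CNN image analysis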
# Procedure, shortened: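 Primary human fetal (GW 16-19) neural progenitor spheres (0.3 mm) plated on poly-D-lysine/laminin in N2 differentiation medium, exposed from day 0 for 120 h with half-medium refresh at day 3; O4-positive cells as percent of Hoechst nuclei, CNN-identified, versus DMSO.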
# [5] = IUF_NPC4_neurite_area_120hr: Leibniz Research Institute for Environmental Medicine (IUF) 120-hour Neuronal Morphology Assay for Neurite Area (NPC4) (AID 2284305)
# Procedure, shortened: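 Human fetal cortex-derived neural progenitor spheres (0.3 mm, GW 16-19) plated on poly-D-lysine/laminin in N2 differentiation medium and exposed from day 0 for 120 h across 7 concentrations plus solvent control. Neurite area is mean pixel area per TUBB3-positive neuron via skeletonization, analysed relative to DMSO.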
# [6] = IUF_NPC2-5_cytotoxicity_72hr: Cytotoxicity Assessment at 72 hours in the Leibniz Research Institute for Environmental Medicine (IUF) Neural Progenitor Cell Migration and Differentiation Assay for Cytotoxicity (NPC2-5) (AID 2284306);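 further: LDH release into supernatant measured by resorufin fluorescence marking membrane damage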
# Procedure, shortened: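 Human fetal (GW 16-19) neural progenitor spheres, 0.3 mm, plated on poly-D-lysine/laminin in N2 differentiation medium and exposed from day 0 to 7 concentrations plus solvent control (DMSO ≤0.1%). LDH-dependent resazurin-to-resorufin fluorescence in supernatant at 72 h.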
# [7] = IUF_NPC2-5_cytotoxicity_120hr: Cytotoxicity Assessment at 120 hours in the Leibniz Research Institute for Environmental Medicine (IUF) Neural Progenitor Cell Migration and Differentiation Assay (NPC2-5) (AID 2284307);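 on AC50: LDH released into supernatant as membrane damage marker via resorufin fluorescence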
# Procedure, shortened: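 Human fetal neural progenitor spheres (0.3 mm, GW 16-19 cortex) were plated on poly-D-lysine/laminin in N2 differentiation medium and exposed for 120 h, with half-medium refresh at day 3. LDH release into supernatant was read by resorufin fluorescence.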
# [8] = IUF_NPC2-5_cell_number_120hr: Cell Number Assessment at 120 hours in the Leibniz Research Institute for Environmental Medicine (IUF) Neural Progenitor Cell Migration and Differentiation Assay (NPC2-5) (AID 2284308; active means hit-call score of the fitted dose curve at least 0.9, where 1 is the maximum; inactive means score below 0.9;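 further: count of Hoechst-stained nuclei in migration zone around plated human neural progenitor spheres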)
# Procedure, shortened: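 Primary human fetal neural progenitor spheres (GW 16-19, 0.3 mm) plated on poly-D-lysine/laminin in N2 differentiation medium, exposed from day 0 for 120 h with half-medium refresh at day 3; Hoechst-positive nuclei counted in migration area versus DMSO control.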
# [9] = CCTE_Mundy_HCI_iCellGluta_NOG_NeuriteLength: CCTE's Neurite Outgrowth Assay in iCellGluta cells for Neurite Length, Mundy Lab (AID 2284318)
# Procedure, shortened: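 Automated high-content imaging of betaIII-tubulin (Alexa Fluor-488) and Hoechst-stained cells gave neurite length, normalized to the DMSO baseline.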
# [10] = CCTE_Deisenroth_5AR_NBTE_donor: CCTE's 5alpha-reductase NanoBRET Target Engagement Assay […], Deisenroth Lab (AID 2284319; active means hit-call score of the fitted dose curve at least 0.9, where 1 is the maximum; inactive means score below 0.9); conditions: actives raise or lower the signal
# Procedure, shortened: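 Donor NanoLuc luminescence at 460-20 nm is the read-out, serving artifact detection. Transiently expressed SRD5A2-NanoLuc in HEK293T; 5 h total chemical exposure, testosterone tracer added for the final 2 h; fitting bidirectional relative to DMSO baseline.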
# [11] = VALA_TUBHUV_Agonist_CellCount: Viability Assessment in the VALA Sciences human Umbilical Vein Endothelial Tubule Formation (TUBHUV) Agonism Assay (AID 2284309)
# Procedure, shortened: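 HUVEC co-cultured 1:3 with HDF for 3 days in 10 ng/ml VEGF, then compounds added in VEGF medium for a further 3 days (72 h). Nuclear-stain/CD31 imaging cell count. Positive-direction fit versus 0.1% DMSO vehicle.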
# [12] = VALA_TUBHUV_Antagonist_CellCount: Viability Assessment in the VALA Sciences human Umbilical Vein Endothelial Tubule Formation (TUBHUV) Antagonism Assay (AID 2284310)
# Procedure, shortened: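 HUVEC co-cultured with HDF (1:3) 3 days in 10 ng/ml VEGF, then 3 days with compounds in VEGF medium. Fixed, nuclear stain and CD31 immunofluorescence, imaged; cell counts fitted versus 0.1% DMSO, loss of signal read as lower viability.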
# [13] = VALA_TUBIPS_Antagonist_TubuleLength: VALA Sciences human iPS-derived Endothelial Tubule Formation (TUBIPS) Antagonist Assay (AID 2284313)
# Procedure, shortened: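 Cells grown 3 days with 10 ng/ml VEGF, then exposed to compounds in VEGF medium for another 3 days. After fixation, nuclear stain and CD31 immunofluorescence imaging gave mean total tubule length against 0.1% DMSO; suramin (100 uM) inhibition control.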
# [14] = VALA_TUBIPS_Agonist_TubuleLength: VALA Sciences human iPS-derived Endothelial Tubule Formation (TUBIPS) Agonism Assay (AID 2284311)
# Procedure, shortened: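 Human iPS-derived endothelial cells were exposed to compound for 72 h. Tubule formation was imaged by high-content fluorescence and scored as gain of signal relative to DMSO vehicle (agonist mode).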
# [15] = VALA_MIGHUV2_Bcatenin: VALA Sciences human Umbilical Vein Endothelial Cell Migration (MIGHUV) Assay, Nuclear Translocation of beta-Catenin after Recovery (AID 2284315)
# Procedure, shortened: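 HUVEC (4000 cells/well) scratch-wounded, dosed within 30 min over 6 concentrations in triplicate, recovered 24 h. After fixation, Hoechst and anti-beta-catenin immunofluorescence imaged for nuclear CTNB. Gain of signal versus 0.1% DMSO.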
# [16] = VALA_MIGHUV2_WoundArea: VALA Sciences human Umbilical Vein Endothelial Cell Migration (MIGHUV) Assay, Area of Scratch Wound after Recovery (AID 2284316)
# Procedure, shortened: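 HUVEC seeded at 9000 cells/well, scratched after 24 h; test chemical added within 30 min, 6-point concentration response in triplicate (0.1% DMSO vehicle). After 24 h wound recovery, cells fixed and Hoechst-stained nuclei in wound area imaged; Cytochalasin D reference control.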
# [17] = tested on: IYD (gene 389434); assay: CCTE_GLTED_hIYD: CCTE's human Iodotyrosine Deiodinase (xIYD) Inhibition Assay, Great Lakes Toxicology and Ecology Division (GLTED) Lab (AID 2284317);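 further: cell-free human IYD enzyme made in baculovirus insect cells; iodide freed from monoiodotyrosine measured by cerium arsenite color change at 420 nm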
# Procedure, shortened: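 Absorbance change at 420 nm from the iodide-catalysed cerium-arsenic reaction reports free iodide released by human IYD from monoiodotyrosine. Enzyme, substrate and chemical are incubated 3 h; loss of signal is fitted relative to DMSO baseline.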
# [18] = VALA_MIGHUV2_CellCount: Viability Assessment in the VALA Sciences human Umbilical Vein Endothelial Cell Migration (MIGHUV) Assay, Area of Scratch Wound after Recovery (AID 2284314)
# Procedure, shortened: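 Scratch-wounded HUVEC monolayers received test chemical within 30 min, 6-point concentration response in triplicate, 0.1 % DMSO vehicle. After 24 h wound recovery, fixed cells were Hoechst-stained and nuclei imaged; loss of signal versus DMSO indicates reduced viability.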
# [19] = read-out: CD69, CD69 (gene 969); assay: BSK_LPS_CD69: BioMAP Diversity Plus: LPS Assay for CD69 Biomarker Activity (AID 2284303; active means hit-call score of the fitted dose curve at least 0.9, where 1 is the maximum; inactive means score below 0.9); conditions: primary human HUVEC with PBMC
# Procedure, shortened: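 Human umbilical vein endothelial cells co-cultured with PBMC under LPS stimulation, chemical exposure 24 h; cell-surface CD69 measured by ELISA and fitted in the positive direction versus DMSO.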
# [20] = tested on: TTR (gene 7276); assay: CCTE_GLTED_hTTR_0.5uM: CCTE's human Transthyretin (hTTR) Inhibition Assay, with 0.5uM TTR, Great Lakes Toxicology and Ecology Division (GLTED) Lab (AID 2284320; active means hit-call score of the fitted dose curve at least 0.9, where 1 is the maximum; inactive means score below 0.9)
# Procedure, shortened: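 Cell-free displacement assay in which human TTR at 0.5 uM was incubated with test chemical for 2 h. Displacement of the ANSA probe was read by fluorescence at 380 nm excitation/475 nm emission. Loss of signal was fitted in the positive direction versus DMSO.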
structure (smiles),measurement,setting,value
CNC(=O)Oc1cccc2c1OC(C)(C)C2,outcome,[1],inactive
same,outcome,[2],inactive
same,outcome,[3],inactive
same,outcome,[4],inactive
same,outcome,[5],inactive
same,outcome,[6],inactive
same,outcome,[7],inactive
same,outcome,[8],inactive
same,AC50,[9],49.6 µM (active)
Nc1ccc(N=Nc2ccccc2)cc1,AC50,[10],23.8 µM (active)
CCCCCCCCn1sccc1=O,AC50,[10],72.7 µM (active)
CCC[CH2][Sn]([Cl])([CH2]CCC)[CH2]CCC,AC50,[1],0.37 µM (active)
same,AC50,[2],0.319 µM (active)
same,AC50,[3],0.284 µM (active)
same,AC50,[4],0.12 µM (active)
same,AC50,[5],0.312 µM (active)
same,AC50,[6],0.31 µM (active)
same,AC50,[7],0.455 µM (active)
same,AC50,[8],0.31 µM (active)
same,AC50,[9],0.163 µM (active)
same,AC50,[10],4.88 µM (active)
CC(C)(C)C(O)(CCc1ccc(Cl)cc1)Cn1cncn1 (stereo not given),outcome,[2],inactive
same,outcome,[3],inactive
same,outcome,[4],inactive
same,outcome,[5],inactive
same,outcome,[6],inactive
same,outcome,[7],inactive
same,outcome,[8],inactive
Oc1ccc2ccc3cccc4ccc1c2c34,outcome,[11],inactive
same,outcome,[12],inactive
same,outcome,[13],inactive
Clc1ccc(Cl)c(Cl)c1,outcome,[11],inactive
same,outcome,[14],inactive
OCCOCCO,outcome,[1],inactive
same,outcome,[2],inactive
same,outcome,[3],inactive
same,outcome,[4],inactive
same,outcome,[6],inactive
same,outcome,[7],inactive
same,outcome,[8],inactive
CO[C@@H]1[C@H](OC(=O)NC(=O)CCl)CC[C@]2(CO2)[C@H]1[C@@]1(C)O[C@@H]1CC=C(C)C,outcome,[11],inactive
same,outcome,[12],inactive
same,outcome,[13],inactive
same,AC50,[15],0.00129 µM (active)
same,outcome,[16],inactive
Cc1ccc(N)c(N)c1,outcome,[10],inactive
CC(C)(O)c1cnn2c(-c3ccc(F)c(-c4c(F)cccc4C#N)c3)cnc2n1,outcome,[10],inactive
CN(C)[C@@H]1C(=O)C(C(N)=O)=C(O)[C@@]2(O)C(=O)C3=C(O)c4c(O)cccc4[C@@](C)(O)[C@H]3C[C@@H]12,AC50,[9],23.3 µM (active)
CC(C)COC(=O)c1ccccc1C(=O)OCC(C)C,outcome,[1],inactive
same,outcome,[2],inactive
same,outcome,[3],inactive
same,outcome,[4],inactive
same,outcome,[5],inactive
same,outcome,[6],inactive
same,outcome,[7],inactive
same,outcome,[8],inactive
same,outcome,[9],inactive
C[C@]12C=CC3=C4CCC(=O)C=C4CC[C@H]3[C@@H]1CC[C@@H]2O,outcome,[10],inactive
COc1cc(C=O)cc2c1[C@H](COC(N)=O)[C@]1(OC(C)=O)ON2C[C@H]2[C@@H]1N2C(C)=O,outcome,[10],inactive
[Cl-].[Cl-].[Hg+2],AC50,[10],74.8 µM (active)
c1ccc2c(c1)-c1cccc3cccc-2c13,outcome,[10],inactive
Cc1cc(N=Nc2ccccc2C)ccc1N,AC50,[10],40.6 µM (active)
Clc1ccc(C(c2ccc(Cl)cc2)C(Cl)(Cl)Cl)cc1,AC50,[17],35.2 µM (active)
COC(=O)Nc1nc2ccccc2[nH]1,AC50,[1],11.3 µM (active)
same,outcome,[2],inactive
same,outcome,[3],inactive
same,outcome,[5],inactive
same,outcome,[6],inactive
same,AC50,[8],7.82 µM (active)
same,outcome,[9],inactive
O=P(OCCCl)(OCCCl)OCCCl,outcome,[1],inactive
same,outcome,[2],inactive
same,outcome,[3],inactive
same,outcome,[5],inactive
same,outcome,[6],inactive
same,outcome,[7],inactive
same,outcome,[8],inactive
same,outcome,[11],inactive
same,AC50,[12],88.3 µM (active)
same,outcome,[14],inactive
same,outcome,[13],inactive
same,outcome,[18],inactive
CCNS(=O)(=O)C(F)(F)C(F)(F)C(F)(F)C(F)(F)C(F)(F)C(F)(F)C(F)(F)C(F)(F)F,AC50,[19],15.4 µM (active)
same,outcome,[19],inactive
same,AC50,[20],1.54 µM (active)
[O-][Cl+]O,outcome,[1],inactive
same,outcome,[2],inactive
same,outcome,[3],inactive
same,outcome,[5],inactive
same,outcome,[6],inactive
same,outcome,[7],inactive
same,outcome,[8],inactive
same,AC50,[9],24 µM (active)
CCCCOC(=O)c1ccccc1C(=O)OCc1ccccc1,outcome,[1],inactive
same,outcome,[2],inactive
same,outcome,[3],inactive
same,outcome,[5],inactive
same,outcome,[6],inactive
same,outcome,[7],inactive
same,outcome,[8],inactive
same,outcome,[9],inactive
COP(=S)(OC)SCN1C(=O)c2ccccc2C1=O,outcome,[1],inactive
same,outcome,[2],inactive
same,outcome,[3],inactive
same,outcome,[4],inactive
same,outcome,[5],inactive
same,outcome,[6],inactive
same,outcome,[7],inactive
same,outcome,[8],inactive
same,AC50,[9],92.2 µM (active)
